Screening results: PubChem, National Center for Advancing Translational Sciences (NCATS)
TGFb inhibitor = TGF-b pathway inhibition; HepG2 CAGA-GFP TGF-b/SMAD3 reporter, GFP fluorescence, 18 h; TGF-beta stimulated, 500 pg/mL final; hit rate 1.2% among 410,000; Potency, µM (top dose mostly 46.1 µM), inactives show at the highest dose activity, negative = inhibition, usual class: inhibitors; note: % is set by controls: 0 for no effect and ±100 for the full control effect; nearly all actives have a fitted effect of over 65% in size
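Per well, imaged GFP fluorescence of HEPG2 CAGA-GFP cells gives the signal; cells get compound, then TGF-beta (500 pg/mL final), 18 h at 37 degrees C; %Activity versus -TGF-beta and +DMSO controls.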
S2 tox = reduces viability in counter-screen for ATXN expression inhibitors; S2 cells (HEK-293 line with an ATXN2-luciferase reporter) viability, CellTiter-Fluor protease fluorescence, 24 h; Potency, µM (series often up to 56.7 µM), most hits filed as cytotoxic; hit rate 0.49% among 400,000; note: nearly all actives have a fitted effect of over 40% in size
HepG2 viability = counter-screen for TGF-b inhibitors: cytotoxicity in HepG2 cells. hit rate 0.76% among 410,000. AID 588856. HepG2 CAGA-GFP viability, ATP luminescence, 18 h. Potency, µM (highest dose often 46.1 µM), for the others: at the top dose activity change, negative = cytotoxicity, usual class: cytotoxic
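HepG2 CAGA-GFP cells (1000/well, DMEM with 1% FBS) received compound, then TGF-beta at 500 pg/mL final, and were incubated 18 hours at 37 degrees C. Viability was read by CellTiter-Glo luminescence. Media-only wells were set as complete cell-killing and DMSO as no toxicity.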
RORg inh = ROR gamma (mouse) transcription inhibition; P51450; Drosophila S2 Gal4-RORgamma UAS-luciferase reporter, 20 h; Potency, µM (top dose mostly 53.6 µM), for inactives: at the top dose activity change, negative = inhibition, usual class: inhibitors; hit rate 5.4% among 310,000; AID 2551; note: % is set by controls: 0 for no effect and ±100 for the full control effect; nearly all actives have a fitted effect of over 60% in size
Target sequence (P51450 whole entry, looked up, the tested form may be a part): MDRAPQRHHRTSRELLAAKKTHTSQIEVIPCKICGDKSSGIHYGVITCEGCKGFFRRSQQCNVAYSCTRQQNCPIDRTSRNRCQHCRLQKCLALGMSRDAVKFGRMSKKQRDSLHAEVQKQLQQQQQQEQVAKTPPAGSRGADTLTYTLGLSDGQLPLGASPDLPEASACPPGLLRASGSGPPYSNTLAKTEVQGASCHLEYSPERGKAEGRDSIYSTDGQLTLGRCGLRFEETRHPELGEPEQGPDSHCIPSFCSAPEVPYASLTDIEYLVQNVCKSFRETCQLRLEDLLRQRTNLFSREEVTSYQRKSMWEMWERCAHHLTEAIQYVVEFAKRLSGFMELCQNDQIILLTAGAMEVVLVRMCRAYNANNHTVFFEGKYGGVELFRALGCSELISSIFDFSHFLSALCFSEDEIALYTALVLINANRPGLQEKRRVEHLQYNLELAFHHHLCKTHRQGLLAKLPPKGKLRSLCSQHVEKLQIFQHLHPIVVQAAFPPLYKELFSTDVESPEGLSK
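ROR gamma transcriptional activity was tracked as Gal4-UAS luciferase output in stably transfected Drosophila Schneider cells, with compound added 1 hr before 700 uM copper sulfate induction and a 20 hr ambient-temperature incubation.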
VP16 counter = inhibits Gal4-VP16 luciferase reporter, ROR gamma counter-screen | Drosophila S2 Gal4-VP16 UAS-luciferase, luminescence, 20 h | hit rate 3.5% among 310,000 | Potency, µM (top dose mostly 53.6 µM), without a hit: top-dose activity, negative = inhibition, most hits filed as inhibitors | AID 2546;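 note: Gal4-VP16 expression switched on by copper sulfate through the metallothionein promoter; % is set by controls: 0 for no effect and ±100 for the full control effect; nearly all actives have a fitted effect of over 50% in size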
ATXN2 expr inh = ATXN2 expression inhibition; HEK-293 ATXN2-luciferase reporter, luminescence, 24 h; Potency, µM (doses to about 57 µM), for the others: at the highest dose activity change, negative = inhibition, hits mostly inhibitors; hit rate 0.72% among 360,000; note: % is set by controls: 0 for no effect and ±100 for the full control effect; nearly all actives have a fitted effect of over 55% in size
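ATXN2-luciferase reporter cells (luciferase flanked by upstream and downstream ATXN2 gene portions) were treated 24 h at 37 °C with compounds at up to 57 uM. SteadyGlo luminescence gave expression; GF-AFC fluorescence gave viability.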
* marks the source's active call; other numbers are inactive results; i = inactive; ? = inconclusive; . = no result given; [ ] = another dose, or the depositor's remark. Shown are actives, neighbours in structure and some others; about 6.1% of the full set was active somewhere. Calls come from the whole dose curve; as a rule, active = well fitted curve in the direction sought with a large enough effect; inconclusive = small, poorly fitted or top-dose-only effect, or another doubt; inactive = no such curve, though single readings can be large; an effect the other way counts as inactive or inconclusive. Potency is the fitted concentration of half-maximal effect.

SMILES | TGFb inhibitor | S2 tox | HepG2 viability | RORg inh | VP16 counter | ATXN2 expr inh
Nc1ccc([N+](=O)[O-])cc1O | . | ? | . | 23% | ? | -10%[116 µM]
CCN(C(=O)Cn1c(=O)oc2cc(Cl)ccc21)c1cccc(C(F)(F)F)c1 | ? | i | -92% | . | . | -14%
COc1ccc(C(=O)NCCn2cc(SCc3ccc(C(F)(F)F)cc3)c3ccccc32)cc1OC | 7.1µM* | i | -16% | . | . | -24%
COC1C(O)C(C)OC(OC2C(Oc3cccc4c(O)c5c(=O)oc6ccc(C)c7c(=O)oc(c34)c5c67)OC(C)C(O)C2O)C1O (centres undefined) | 3% | i | 6% | . | . | 10µM*
CCCCn1c(=O)c(C(=O)NCc2ccccc2Cl)c(O)c2ccccc21 | 8% | ? | -2% | 16µM* | 1% | .
CCNC(=O)[C@H]1O[C@@H](n2cnc3c(N)ncnc32)[C@H](O)[C@@H]1O | -15% | i | 14% | -27% | -11% | 9%
CCCCCCn1c(=O)c(C(=O)Nc2ncccc2C)c(O)c2ccccc21 | 9% | i | -22% | 14µM* | 7.9µM* | .
Clc1ccc(C(c2ccc(Cl)cc2)C(Cl)Cl)cc1 | . | . | . | 35% | 1% | .
Cc1nonc1OCCNCCNc1ccc([N+](=O)[O-])c2cccnc12 | -4% | ? | -24% | 1.8µM* | 5µM* | -18%
CSc1cccc(NC(=O)C2CCN(C(=O)c3cnn(-c4ccccc4)c3-n3cccc3)CC2)c1 | ? | ? | -20% | . | . | ?
C[C@]12CC[C@H](O)C[C@H]1CC[C@@H]1[C@@H]2CC[C@]2(C)[C@@H](C3=CC(=O)OC3)CC[C@]12O | ? | ? | -42% | . | . | 0.32µM*
COC(=O)COc1ccc(C[C@@H](C)NC[C@H](O)c2cccc(Cl)c2)cc1 | . | . | . | -13% | -7% | .
C=CCBr | . | . | . | 5% | 7% | .
CCc1n[nH]c(=S)n1/N=C/c1c(C)nn(-c2ccccc2)c1Cl | -1% | i | 4% | 7.1µM* | ? | -3%
O=[N+]([O-])c1cc(O)c(O)c([N+](=O)[O-])c1 | 1% | ? | -39% | 22µM* | -7% | 3%
S=C1Nc2ccccc2Sc2ccccc21 | 11% | i | 8% | 2µM* | 5µM* | -1%
CN1CCC(O)(c2cccs2)C(C(=O)c2cccs2)C1 (centres undefined) | ? | i | -30% | 4µM* | 3.2µM* | 19%
c1ccc(Cn2ccnc2)cc1 | -13% | i | -22% | 6% | 0% | 2%
COc1ccc(NS(=O)(=O)c2ccc3c(c2)CCCN3C(=O)C2CCC2)cc1OC | -13% | ? | -23% | . | . | ?
CC(=O)O[C@H]1[C@H]2O[C@]23[C@@H]2CC[C@]4(O)C[C@@H](O)CC[C@]4(C)C2CC[C@]3(C)[C@H]1c1ccc(=O)oc1 (some centres undefined) | 3.5µM* | ? | -60% | . | . | 0.32µM*
CCCCn1c(=O)c(C(=O)NCc2ccccc2)c(O)c2ccccc21 | 5% | ? | 3% | ? | ? | .
CCCSC(=O)Cl | . | . | . | 15% | 3% | .
O=C1C=CC[C@@H]2[C@H]3CCCN4CCC[C@@H](CN12)[C@@H]34 | . | . | . | -13% | -2% | 1.5µM*
C[C@]12[C@H](O)CC3C(CC[C@@H]4C[C@@H](O)CC[C@]34C)[C@@]1(O)CC[C@@H]2C1=CC(=O)OC1 (some centres undefined) | . | . | . | -7% | -3% | .
